The full data set covers some 8,800 targets. This sample favours those with a hit. About 0.5% of all pairs of compound and target were hits.
Columns and labels:
Assay in all cases: log2 fold change, soluble protein after heating vs DMSO (PISA); higher = thermal stabilisation; K562 lysate, 10 uM; active = over 0.2 and 3.5 SD of the protein, either way, in both replicates (recomputed)
nilotinib = compound: Cc1cn(-c2cc(NC(=O)c3ccc(C)c(Nc4nccc(-c5cccnc5)n4)c3)cc(C(F)(F)F)c2)cn1 [nilotinib]
Method in brief: (§1)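 To prepare the extract, K562 pellets were dounce-homogenised in PBS pH 7.4 with 1 mM MgCl2, giving crude material at 1 mg/mL protein. This was treated with 10 μM compound for 30 min, then heated in aliquots for 3 min over 48°C-58°C before pooling and addition of NP-40 to 0.5% at 4°C. Centrifugation at 21,000xg for 90 min left soluble protein in the supernatant, which TMTpro 16plex LC-MS/MS quantified with equalised channel sums. Results are log-two fold changes in thermal stability compared with solvent controls, from duplicates.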

[1] = compound: Cc1nc(Nc2n[nH]c3c2CN(C(=O)N[C@H](CN(C)C)c2ccccc2)C3(C)C)c2sccc2n1
Method in brief: as §1

dasatinib = compound: Cc1nc(Nc2ncc(C(=O)Nc3c(C)cccc3Cl)s2)cc(N2CCN(CCO)CC2)n1 [dasatinib]
Method in brief: as §1

[2] = compound: Cc1ncc(-c2ccnc(Nc3ccc(S(C)(=O)=O)cc3)n2)n1C(C)C
Method in brief: as §1

[3] = compound: Cn1cc(-c2ccc3c(c2)CCN3C(=O)Cc2cccc(C(F)(F)F)c2)c2c(N)ncnc21
Method in brief: as §1

quisinostat = compound: Cn1cc(CNCC2CCN(c3ncc(C(=O)NO)cn3)CC2)c2ccccc21 [quisinostat]
Method in brief: as §1

tipifarnib = compound: Cn1cncc1[C@@](N)(c1ccc(Cl)cc1)c1ccc2c(c1)c(-c1cccc(Cl)c1)cc(=O)n2C [tipifarnib]
Method in brief: as §1

[4] = compound: NC(=O)Nc1cc(-c2cccc(F)c2)sc1C(=O)N[C@H]1CCCNC1
Method in brief: as §1

[5] = compound: NC(=O)c1cnc(N[C@@H]2CCCC[C@@H]2N)nc1Nc1cccc(-n2nccn2)c1
Method in brief: as §1

[6] = compound: NC1(c2ccc(-c3nc4ccn5c(=O)[nH]nc5c4cc3-c3ccccc3)cc2)CCC1
Method in brief: as §1

[7] = compound: NCC(=O)Nc1ccc(-n2nc(C(F)(F)F)cc2-c2ccc3c(ccc4ccccc43)c2)cc1
Method in brief: as §1

vorinostat = compound: O=C(CCCCCCC(=O)Nc1ccccc1)NO [vorinostat]
Method in brief: as §1

silmitasertib = compound: O=C(O)c1ccc2c(c1)nc(Nc1cccc(Cl)c1)c1ccncc12 [silmitasertib]
Method in brief: as §1

[8] = compound: O=C1NC(=O)C(c2cnc3ccccn23)=C1c1cn2c3c(cc(F)cc13)CN(C(=O)N1CCCCC1)CC2
Method in brief: as §1

entospletinib = compound: c1cn2cc(-c3ccc4cn[nH]c4c3)nc(Nc3ccc(N4CCOCC4)cc3)c2n1 [entospletinib]
Method in brief: as §1

Measured: log2 fold change

CENPQ (UniProt Q7L2Z9)
inactive: nilotinib -0.025 | [1] 0.044 | dasatinib 0 | [2] -0.036 | [3] -0.015 | quisinostat 0.07 | tipifarnib -0.076 | [4] 0.047 | [5] 0.164 | [6] -0.107 | [7] -0.016 | vorinostat 0.061 | silmitasertib -0.014 | [8] 0.028 | entospletinib 0.047

C12orf45 (UniProt Q8N5I9)
inactive: nilotinib -0.026 | [1] -0.003 | dasatinib 0.019 | [2] -0.017 | [3] 0.035 | quisinostat -0.019 | tipifarnib -0.014 | [4] -0.015 | [5] 0 | [6] 0.024 | [7] 0.063 | vorinostat 0.012 | silmitasertib -0.059 | [8] -0.027 | entospletinib 0

CALB2 (UniProt P22676)
inactive: nilotinib 0.098 | [1] -0.085 | dasatinib -0.037 | [2] 0.056 | [3] 0.016 | quisinostat 0.091 | tipifarnib -0.079 | [4] -0.006 | [5] -0.004 | [6] 0.046 | [7] 0.067 | vorinostat 0.156 | silmitasertib 0.017 | [8] 0.063 | entospletinib 0.019

ATM (UniProt Q13315)
Sequence of UniProt Q13315 (Q13315 whole entry, looked up): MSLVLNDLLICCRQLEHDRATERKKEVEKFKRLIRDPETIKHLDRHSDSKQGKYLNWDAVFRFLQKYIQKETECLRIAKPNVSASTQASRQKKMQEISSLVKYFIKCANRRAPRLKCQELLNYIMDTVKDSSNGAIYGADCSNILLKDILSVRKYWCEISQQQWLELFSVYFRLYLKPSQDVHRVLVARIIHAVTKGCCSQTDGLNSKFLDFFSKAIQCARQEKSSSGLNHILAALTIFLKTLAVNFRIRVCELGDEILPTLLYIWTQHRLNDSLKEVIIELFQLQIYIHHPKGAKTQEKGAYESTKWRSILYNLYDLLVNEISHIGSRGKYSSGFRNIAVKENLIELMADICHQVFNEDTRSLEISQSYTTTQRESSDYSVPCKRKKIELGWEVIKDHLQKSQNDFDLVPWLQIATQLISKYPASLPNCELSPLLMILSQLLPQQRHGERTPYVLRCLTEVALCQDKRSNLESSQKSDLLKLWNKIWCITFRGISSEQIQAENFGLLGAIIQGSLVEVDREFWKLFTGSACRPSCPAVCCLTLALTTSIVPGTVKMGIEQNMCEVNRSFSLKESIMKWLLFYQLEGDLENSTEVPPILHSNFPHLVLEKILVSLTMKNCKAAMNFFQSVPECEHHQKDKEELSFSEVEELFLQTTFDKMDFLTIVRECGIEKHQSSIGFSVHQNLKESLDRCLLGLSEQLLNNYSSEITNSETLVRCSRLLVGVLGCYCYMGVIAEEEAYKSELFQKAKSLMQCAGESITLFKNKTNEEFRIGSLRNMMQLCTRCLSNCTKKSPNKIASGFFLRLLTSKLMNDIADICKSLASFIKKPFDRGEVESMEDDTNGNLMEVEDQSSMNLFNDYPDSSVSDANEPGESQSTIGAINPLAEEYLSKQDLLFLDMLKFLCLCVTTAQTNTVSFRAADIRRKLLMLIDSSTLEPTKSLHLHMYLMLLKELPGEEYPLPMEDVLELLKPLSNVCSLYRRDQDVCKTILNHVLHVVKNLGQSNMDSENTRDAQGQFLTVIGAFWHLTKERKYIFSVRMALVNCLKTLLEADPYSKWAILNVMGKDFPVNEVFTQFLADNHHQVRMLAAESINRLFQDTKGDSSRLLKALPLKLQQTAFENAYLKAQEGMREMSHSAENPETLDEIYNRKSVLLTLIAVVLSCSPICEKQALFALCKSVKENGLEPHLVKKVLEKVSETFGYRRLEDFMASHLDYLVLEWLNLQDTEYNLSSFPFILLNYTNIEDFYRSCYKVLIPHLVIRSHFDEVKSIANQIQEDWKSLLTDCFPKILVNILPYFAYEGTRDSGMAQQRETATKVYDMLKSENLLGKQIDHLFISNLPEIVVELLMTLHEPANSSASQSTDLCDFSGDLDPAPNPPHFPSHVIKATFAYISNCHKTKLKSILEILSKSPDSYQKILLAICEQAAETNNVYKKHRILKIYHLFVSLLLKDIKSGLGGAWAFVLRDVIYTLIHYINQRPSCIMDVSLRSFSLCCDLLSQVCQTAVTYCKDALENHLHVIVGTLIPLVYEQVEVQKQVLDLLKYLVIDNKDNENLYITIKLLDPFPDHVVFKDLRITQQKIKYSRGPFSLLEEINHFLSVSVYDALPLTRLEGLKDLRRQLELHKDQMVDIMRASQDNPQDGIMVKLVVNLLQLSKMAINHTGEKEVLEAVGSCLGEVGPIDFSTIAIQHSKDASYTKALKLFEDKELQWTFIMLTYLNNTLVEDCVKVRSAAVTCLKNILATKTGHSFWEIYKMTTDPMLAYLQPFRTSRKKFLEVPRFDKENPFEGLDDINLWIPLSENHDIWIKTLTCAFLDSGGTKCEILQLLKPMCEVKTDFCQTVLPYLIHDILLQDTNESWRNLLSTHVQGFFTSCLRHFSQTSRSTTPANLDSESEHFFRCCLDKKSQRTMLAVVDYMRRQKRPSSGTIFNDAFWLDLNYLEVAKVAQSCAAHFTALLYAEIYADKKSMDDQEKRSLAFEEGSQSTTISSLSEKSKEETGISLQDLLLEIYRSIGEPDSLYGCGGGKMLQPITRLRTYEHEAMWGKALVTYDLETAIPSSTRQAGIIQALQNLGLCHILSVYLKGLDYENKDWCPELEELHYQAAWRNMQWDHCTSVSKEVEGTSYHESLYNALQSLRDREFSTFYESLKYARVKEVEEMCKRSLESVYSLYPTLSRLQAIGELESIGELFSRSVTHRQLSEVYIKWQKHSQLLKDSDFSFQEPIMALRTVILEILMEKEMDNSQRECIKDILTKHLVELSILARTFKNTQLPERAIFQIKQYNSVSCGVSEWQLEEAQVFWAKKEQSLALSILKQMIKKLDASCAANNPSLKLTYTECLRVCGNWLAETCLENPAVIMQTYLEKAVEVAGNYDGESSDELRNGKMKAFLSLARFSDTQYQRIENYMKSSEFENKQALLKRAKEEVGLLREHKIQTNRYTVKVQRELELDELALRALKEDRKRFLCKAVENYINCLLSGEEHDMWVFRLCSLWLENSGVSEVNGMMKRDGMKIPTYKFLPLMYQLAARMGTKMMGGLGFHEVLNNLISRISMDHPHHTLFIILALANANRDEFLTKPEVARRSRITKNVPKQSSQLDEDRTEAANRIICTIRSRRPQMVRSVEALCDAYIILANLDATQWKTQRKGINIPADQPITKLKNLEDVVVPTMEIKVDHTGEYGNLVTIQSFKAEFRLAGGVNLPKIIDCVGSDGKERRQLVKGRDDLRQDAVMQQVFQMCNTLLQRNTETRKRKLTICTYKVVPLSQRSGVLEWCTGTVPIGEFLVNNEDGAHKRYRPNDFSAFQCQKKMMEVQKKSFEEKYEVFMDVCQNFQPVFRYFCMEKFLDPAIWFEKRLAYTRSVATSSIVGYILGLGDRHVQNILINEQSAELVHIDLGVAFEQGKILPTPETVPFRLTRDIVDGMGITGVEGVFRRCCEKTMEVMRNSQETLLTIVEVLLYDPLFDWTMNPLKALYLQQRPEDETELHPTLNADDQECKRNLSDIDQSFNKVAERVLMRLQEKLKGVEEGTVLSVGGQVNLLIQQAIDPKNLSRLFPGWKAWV
inactive: nilotinib -0.019 | [1] -0.019 | dasatinib -0.071 | [2] 0.084 | [3] 0.038 | quisinostat 0.039 | tipifarnib 0.009 | [4] 0.009 | [5] 0.039 | [6] 0.008 | [7] 0.058 | vorinostat -0.093 | silmitasertib 0.118 | [8] -0.033 | entospletinib 0.036

ATG7 (UniProt O95352)
active: vorinostat -0.47
inactive: nilotinib 0.02 | [1] -0.03 | dasatinib -0.026 | [2] -0.032 | [3] 0.037 | quisinostat -0.039 | tipifarnib 0.03 | [4] 0.058 | [5] 0.01 | [6] -0.02 | [7] 0.008 | silmitasertib 0.005 | [8] -0.005 | entospletinib 0.001

CHD3 isoform 3 (UniProt Q12873)
active: vorinostat -0.316
inactive: nilotinib 0.036 | [1] -0.004 | dasatinib -0.033 | [2] -0.047 | [3] 0.032 | quisinostat 0.005 | tipifarnib 0.014 | [4] 0.029 | [5] -0.002 | [6] 0.008 | [7] 0.022 | silmitasertib 0.032 | [8] -0.004 | entospletinib 0.002

CEP41 (UniProt Q9BYV8)
active: vorinostat -0.558
inactive: nilotinib 0.001 | [1] 0.034 | dasatinib 0.043 | [2] -0.008 | [3] -0.077 | quisinostat -0.068 | tipifarnib -0.027 | [4] -0.128 | [5] 0.066 | [6] 0.076 | [7] 0.002 | silmitasertib -0.026 | [8] -0.152 | entospletinib -0.017

CDC45 isoform 3 (UniProt O75419)
active: vorinostat -0.487
inactive: nilotinib -0.022 | [1] 0.013 | dasatinib -0.044 | [2] -0.003 | [3] 0.038 | quisinostat 0.015 | tipifarnib -0.022 | [4] 0.047 | [5] 0.003 | [6] -0.058 | [7] -0.021 | silmitasertib 0.012 | [8] 0.015 | entospletinib 0.03

CARD11 (UniProt Q9BXL7)
inactive: nilotinib -0.047 | [1] 0.04 | dasatinib -0.053 | [2] 0.043 | [3] 0.004 | quisinostat -0.031 | tipifarnib -0.015 | [4] 0.025 | [5] 0.048 | [6] 0.009 | [7] -0.113 | silmitasertib 0.001 | [8] 0.004 | entospletinib -0.031
active: vorinostat -0.406

CHD5 (UniProt Q8TDI0)
inactive: nilotinib -0.007 | [1] 0.021 | dasatinib 0.038 | [2] -0.022 | [3] 0.007 | quisinostat -0.082 | tipifarnib 0.005 | [4] 0.02 | [5] -0.019 | [6] 0.01 | [7] 0.059 | silmitasertib 0.007 | [8] 0.042 | entospletinib 0.025
active: vorinostat -0.261

CDK11B (UniProt P21127)
Sequence of UniProt P21127 (P21127 whole entry, looked up): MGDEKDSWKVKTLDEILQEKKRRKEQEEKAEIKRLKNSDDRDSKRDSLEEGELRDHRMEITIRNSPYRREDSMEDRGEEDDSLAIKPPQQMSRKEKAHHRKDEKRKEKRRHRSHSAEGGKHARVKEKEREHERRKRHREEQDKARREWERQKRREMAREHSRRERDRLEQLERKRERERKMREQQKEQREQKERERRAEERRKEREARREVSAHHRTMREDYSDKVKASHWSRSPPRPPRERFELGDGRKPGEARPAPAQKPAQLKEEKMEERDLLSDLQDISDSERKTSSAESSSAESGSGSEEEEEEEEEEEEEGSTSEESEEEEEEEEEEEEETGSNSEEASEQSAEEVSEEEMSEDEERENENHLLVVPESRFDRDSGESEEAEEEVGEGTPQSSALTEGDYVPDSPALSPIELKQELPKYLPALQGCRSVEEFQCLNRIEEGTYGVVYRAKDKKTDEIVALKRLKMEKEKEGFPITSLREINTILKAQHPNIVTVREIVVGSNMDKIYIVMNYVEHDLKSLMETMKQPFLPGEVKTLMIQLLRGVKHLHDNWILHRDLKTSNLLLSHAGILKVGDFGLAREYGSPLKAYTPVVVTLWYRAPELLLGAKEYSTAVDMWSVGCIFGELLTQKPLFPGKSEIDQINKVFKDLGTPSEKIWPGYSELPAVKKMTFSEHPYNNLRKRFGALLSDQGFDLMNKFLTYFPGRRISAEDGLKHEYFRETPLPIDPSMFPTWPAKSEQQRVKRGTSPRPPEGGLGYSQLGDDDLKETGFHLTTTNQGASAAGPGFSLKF
active: entospletinib 0.255
inactive: nilotinib -0.006 | [1] -0.015 | dasatinib -0.028 | [2] 0.087 | [3] 0.068 | quisinostat -0.023 | tipifarnib 0.01 | [4] 0.018 | [5] 0.009 | [6] -0.018 | [7] 0.009 | vorinostat -0.115 | silmitasertib 0.065 | [8] -0.023

CAMLG (UniProt P49069)
Sequence of UniProt P49069 (P49069 whole entry, looked up): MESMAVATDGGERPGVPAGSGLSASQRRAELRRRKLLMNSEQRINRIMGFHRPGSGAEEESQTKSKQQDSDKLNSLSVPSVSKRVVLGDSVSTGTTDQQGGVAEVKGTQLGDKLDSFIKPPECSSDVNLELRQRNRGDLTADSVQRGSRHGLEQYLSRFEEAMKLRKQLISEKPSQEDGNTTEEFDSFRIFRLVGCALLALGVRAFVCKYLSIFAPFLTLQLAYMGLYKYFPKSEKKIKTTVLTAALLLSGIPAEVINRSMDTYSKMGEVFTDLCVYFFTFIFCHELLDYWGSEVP
inactive: nilotinib 0.048 | [1] -0.082 | dasatinib 0.017 | [2] -0.069 | [3] 0.064 | quisinostat 0.01 | tipifarnib -0.084 | [4] 0.005 | [5] -0.009 | [6] 0.046 | [7] -0.009 | vorinostat -0.15 | silmitasertib -0.027 | [8] 0.006 | entospletinib 0.001

CHCHD1 (UniProt Q96BP2)
inactive: nilotinib -0.09 | [1] -0.023 | dasatinib 0.084 | [2] -0.043 | [3] -0.097 | quisinostat -0.174 | tipifarnib -0.03 | [4] 0 | [5] -0.023 | [6] -0.019 | [7] 0.131 | vorinostat 0.055 | silmitasertib -0.039 | [8] -0.014 | entospletinib -0.081

BRD4 (UniProt O60885)
inactive: nilotinib 0.034 | [1] -0.009 | dasatinib -0.018 | [2] 0.019 | [3] -0.001 | quisinostat -0.091 | tipifarnib -0.019 | [4] 0.013 | [5] -0.051 | [6] -0.008 | [7] 0.01 | vorinostat -0.115 | silmitasertib -0.011 | [8] -0.02 | entospletinib -0.028

ATRIP (UniProt Q8WXE1)
inactive: nilotinib -0.014 | [1] -0.028 | dasatinib -0.059 | [2] 0.071 | [3] 0.045 | quisinostat -0.03 | tipifarnib -0.049 | [4] -0.007 | [5] 0.01 | [6] 0.032 | [7] -0.088 | vorinostat -0.28 | silmitasertib 0.229 | [8] 0.039 | entospletinib -0.009

CALM2 (UniProt P0DP24)
inactive: nilotinib -0.009 | [1] 0.014 | dasatinib -0.013 | [2] 0.022 | [3] -0.001 | quisinostat -0.178 | tipifarnib 0.016 | [4] -0.053 | [5] -0.014 | [6] -0.06 | [7] 0.008 | vorinostat -0.027 | silmitasertib 0.064 | [8] -0.121 | entospletinib -0.048

BCKDK (UniProt O14874)
inactive: nilotinib 0.008 | [1] 0.001 | dasatinib 0.023 | [2] -0.061 | [3] 0.058 | quisinostat 0.094 | tipifarnib -0.058 | [4] -0.092 | [5] -0.029 | [6] 0.052 | [7] -0.01 | vorinostat 0.025 | silmitasertib 0.052 | entospletinib -0.053
active: [8] -0.271

CDC25C (UniProt P30307)
active: vorinostat -0.271
inactive: nilotinib 0.039 | [1] -0.037 | dasatinib 0.042 | [2] -0.048 | [3] 0.004 | quisinostat 0.056 | tipifarnib -0.004 | [4] 0.025 | [5] 0.015 | [6] 0.05 | [7] -0.019 | silmitasertib 0.009 | [8] 0.026 | entospletinib -0.01

CAMKK2 (UniProt Q96RR4)
inactive: nilotinib -0.038 | [1] 0.176 | dasatinib 0.031 | [2] 0.028 | [3] 0.023 | quisinostat -0.01 | tipifarnib -0.037 | [4] 0.1 | [5] -0.046 | [6] 0 | [7] 0.081 | silmitasertib 0.074 | [8] -0.02 | entospletinib 0.039
active: vorinostat -0.325

BRD2 isoform 2 (UniProt P25440)
Sequence of UniProt P25440 (P25440 whole entry, looked up): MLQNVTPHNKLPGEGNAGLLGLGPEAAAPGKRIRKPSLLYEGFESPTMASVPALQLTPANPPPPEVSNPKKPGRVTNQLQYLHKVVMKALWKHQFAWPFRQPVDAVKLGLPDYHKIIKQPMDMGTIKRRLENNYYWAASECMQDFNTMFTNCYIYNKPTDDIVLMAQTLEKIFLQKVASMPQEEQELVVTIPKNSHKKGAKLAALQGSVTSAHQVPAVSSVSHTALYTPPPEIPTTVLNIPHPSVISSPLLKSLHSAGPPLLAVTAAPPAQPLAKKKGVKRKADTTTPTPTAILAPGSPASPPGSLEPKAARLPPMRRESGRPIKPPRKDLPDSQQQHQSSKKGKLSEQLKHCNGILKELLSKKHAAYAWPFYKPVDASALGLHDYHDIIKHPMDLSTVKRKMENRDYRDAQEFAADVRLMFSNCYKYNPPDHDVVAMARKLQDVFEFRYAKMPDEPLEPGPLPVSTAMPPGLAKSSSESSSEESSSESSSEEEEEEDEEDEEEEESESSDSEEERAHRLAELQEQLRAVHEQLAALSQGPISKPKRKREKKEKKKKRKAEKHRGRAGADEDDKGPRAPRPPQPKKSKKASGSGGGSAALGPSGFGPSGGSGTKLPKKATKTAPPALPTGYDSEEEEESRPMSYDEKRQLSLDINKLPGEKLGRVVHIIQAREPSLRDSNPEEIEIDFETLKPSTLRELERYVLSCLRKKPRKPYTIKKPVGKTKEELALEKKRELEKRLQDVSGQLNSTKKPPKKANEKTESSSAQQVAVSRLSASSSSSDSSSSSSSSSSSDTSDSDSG
inactive: nilotinib 0.012 | [1] 0.15 | dasatinib 0.011 | [2] -0.024 | [3] -0.048 | quisinostat -0.028 | tipifarnib -0.035 | [4] 0.028 | [5] -0.161 | [6] -0.064 | [7] 0.048 | vorinostat 0.107 | silmitasertib 0.074 | [8] 0.051 | entospletinib 0.021

CCNH (UniProt P51946)
active: vorinostat -0.43
inactive: nilotinib -0.013 | [1] 0.106 | dasatinib 0.03 | [2] -0.001 | [3] 0.015 | quisinostat 0.016 | tipifarnib -0.043 | [4] -0.009 | [5] 0.026 | [6] 0.013 | [7] 0.028 | silmitasertib 0.02 | [8] -0.07 | entospletinib 0.02

— the supplement of paper PMC10849652
